{"source": "PubChem BioAssay (NCATS)", "note": "Inconclusive results are not listed. Where a call stands in place of a potency, no number is given. The source made the active and inactive calls. Calls follow the shape of the dose curve; as a rule, active = well fitted inhibition curve with a large enough effect; inconclusive = small, poorly fitted or top-dose-only effect; inactive = flat fitted curve, though single readings scatter. Potency is read from the fitted curve at half-maximal effect."}
{"biological_target": "Calcium and integrin-binding protein 1 (Homo sapiens) (UniProt Q99828)", "sequence (Q99828 whole entry, looked up)": "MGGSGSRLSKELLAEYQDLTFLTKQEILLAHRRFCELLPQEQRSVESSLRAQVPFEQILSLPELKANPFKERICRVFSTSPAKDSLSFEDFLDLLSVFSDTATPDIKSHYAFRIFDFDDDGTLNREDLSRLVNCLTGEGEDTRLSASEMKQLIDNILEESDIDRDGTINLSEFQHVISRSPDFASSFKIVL", "assay": "Primary qHTS for Identification of Calcium Integrin Binding Protein 1 (CIB1) Competitor (AID 1508620)", "conditions": "CIB1-GST / FITC-alphaIIb peptide fluorescence polarization; series mostly up to 114 µM", "method_in_brief": "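Fluorescence polarization competition: CIB1-GST (1 uM final) preincubated with compound 15 min at room temperature, then FITC-labeled alphaIIb peptide (100 nM final) added for another 15 min. Polarization read at Ex 480/Em 540.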"}
{"smiles": "Cc1cc(C)nc(NC(=S)N2CCN(c3ncnc4sccc34)CC2)c1", "Potency": "inactive"}
{"smiles": "O=C(O)CN1C(=O)N/C(=C\\c2cccn2-c2ccc(P(=O)(O)O)cc2)C1=O", "Potency": "inactive"}
{"smiles": "O=C1NS(=O)(=O)c2cc(Cl)ccc21", "Potency": "inactive"}
{"smiles": "COc1ccc(C2=Nn3c(nnc3-c3cccc(OC)c3)SC2)cc1", "Potency": "inactive"}
{"smiles": "Cc1ccc2nc3sc(C(=O)NCCN4CCOCC4)cc3cc2c1", "Potency": "inactive"}
{"smiles": "Cc1cc(NS(=O)(=O)c2ccc(NC(=O)Cc3ccc(C)c(C)c3)cc2)no1", "Potency": "inactive"}
{"smiles": "O=S1(=O)N=C(Oc2ccccc2C(F)(F)F)c2ccccc21", "Potency": "inactive"}
{"smiles": "Cc1cc2c(s1)c1cnn(Cc3ccccc3Br)c(=O)c1n2C", "Potency": "inactive"}
{"smiles": "Cc1cnc(-c2ccccc2C(C)C)nc1NCc1cccnc1", "Potency": "inactive"}
{"smiles": "COc1ccc(C2=Nn3c(nnc3-c3ccccc3OC)SC2)cc1OC", "Potency": "inactive"}
{"smiles": "Cc1ccc(C(=O)NC2CCN(C#N)CC2)cc1", "Potency": "inactive"}
{"smiles": "O=S(=O)(c1ccccc1)N1CCN(c2nccc(-c3cccs3)n2)CC1", "Potency": "inactive"}
{"smiles": "Clc1ccc(CSc2nc3ncc(Br)cc3[nH]2)cc1Cl", "Potency": "inactive"}
{"smiles": "CN1CCc2ccc3c4c2[C@]1(C)Cc1cccc(c1-4)OCO3", "Potency": "39.8 µM (active)"}
{"smiles": "COc1ccc(C2Nc3ccccc3C(=O)N2Cc2ccco2)cc1", "note": "(stereo not drawn)", "Potency": "inactive"}
{"smiles": "CS(=O)(=O)/C=C/c1nc(Nc2cc(F)cc(F)c2)c2ncn(CC(F)F)c2n1", "Potency": "inactive"}
{"smiles": "CC(=O)Nc1cccc(S(=O)(=O)N2CCN(S(=O)(=O)c3c(F)cccc3F)CC2)c1", "Potency": "inactive"}
{"smiles": "O=C1c2ccccc2NC(c2ccc(-c3ccc(F)cc3)o2)N1O", "note": "(stereo not drawn)", "Potency": "inactive"}
{"smiles": "Cc1ccc(NC(=O)c2cnn3c(C)cc(C)nc23)cc1", "Potency": "inactive"}
{"smiles": "O=C(Cn1nc(-c2ccncc2)ccc1=O)NCCc1ccccc1", "Potency": "inactive"}
{"smiles": "COc1ccccc1C(=O)OCC#CCSc1nnc(-c2cccc3ccccc23)o1", "Potency": "inactive"}
{"smiles": "Fc1ccccc1-c1ccc(Nc2nc(-c3ccncc3)nc3ccccc23)cc1F", "Potency": "inactive"}
{"smiles": "Oc1ccc(CNc2ccccn2)c2cccnc12", "Potency": "inactive"}
